Test results from the supplement of paper PMC11732987, “Enantioselective OTUD7B fragment discovery through chemoproteomics screening and high-throughput optimisation” (Communications Chemistry, 2025).
Values without a mark were called inactive.

Columns and labels:
Test in all cases: log2 ratio of Biotin-Ahx-Ub-VS probe labelling (fragment/DMSO); higher = less target engagement (more negative = stronger competition), active = hit call of the paper (q ≤ 0.05, log2 ratio ≤ -1)
Details in all cases: compound concentration: 200 uM; treatment time: 3 h
[1] = target: T1, OTUD6B (UniProt Q8N6M0)
T1 sequence (whole entry): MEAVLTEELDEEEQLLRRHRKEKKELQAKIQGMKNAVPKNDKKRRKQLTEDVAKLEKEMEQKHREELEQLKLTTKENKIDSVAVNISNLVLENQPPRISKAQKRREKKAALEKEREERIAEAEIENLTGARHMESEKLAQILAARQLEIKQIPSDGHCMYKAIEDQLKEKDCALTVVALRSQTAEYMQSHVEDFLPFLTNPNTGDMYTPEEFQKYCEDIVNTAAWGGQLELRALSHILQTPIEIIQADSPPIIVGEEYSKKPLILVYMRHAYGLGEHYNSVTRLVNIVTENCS
How it was run: (§1)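 The table lists average log2 ratios of fragment over vehicle, from an unpaired t-test on global-median-normalised Spectronaut label-free quantities. Proteins with ≥2 unique peptides were used. Samples were HEK293T lysate (495 µg) treated in triplicate with fragment at 200 µM or vehicle for 3 h, then with Biotin-Ahx-Ub-VS (0.5 µM final) for 1 h, with labelled DUBs NeutrAvidin-enriched and run by diaPASEF LC-MS/MS.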

[2] = target: T2, OTUD7B (UniProt Q6GQQ9)
T2 sequence (whole entry): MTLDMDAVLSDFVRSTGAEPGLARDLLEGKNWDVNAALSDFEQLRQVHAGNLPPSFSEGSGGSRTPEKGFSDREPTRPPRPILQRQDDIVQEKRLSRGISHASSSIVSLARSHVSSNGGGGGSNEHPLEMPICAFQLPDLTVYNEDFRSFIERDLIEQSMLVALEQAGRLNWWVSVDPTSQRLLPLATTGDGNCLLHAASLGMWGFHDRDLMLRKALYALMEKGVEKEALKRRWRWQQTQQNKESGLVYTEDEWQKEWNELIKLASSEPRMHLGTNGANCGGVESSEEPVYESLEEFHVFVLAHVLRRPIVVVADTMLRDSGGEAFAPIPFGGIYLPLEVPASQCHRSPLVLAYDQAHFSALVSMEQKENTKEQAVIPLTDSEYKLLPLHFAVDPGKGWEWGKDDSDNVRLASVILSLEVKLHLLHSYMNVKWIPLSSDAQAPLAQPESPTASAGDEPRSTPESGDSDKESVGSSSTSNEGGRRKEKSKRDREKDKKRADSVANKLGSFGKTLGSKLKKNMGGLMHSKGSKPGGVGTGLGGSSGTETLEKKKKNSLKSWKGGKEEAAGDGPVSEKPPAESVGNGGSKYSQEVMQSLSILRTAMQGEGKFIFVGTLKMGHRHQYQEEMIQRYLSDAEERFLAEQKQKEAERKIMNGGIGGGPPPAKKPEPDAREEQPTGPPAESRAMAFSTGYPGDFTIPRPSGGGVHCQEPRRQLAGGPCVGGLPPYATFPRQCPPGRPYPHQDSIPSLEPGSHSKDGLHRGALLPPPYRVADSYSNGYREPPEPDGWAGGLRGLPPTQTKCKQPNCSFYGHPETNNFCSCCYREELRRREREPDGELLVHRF
How it was run: as §1

[3] = target: PRPF8 (UniProt Q6P2Q9)
How it was run: as §1

[4] = target: T3, PSMD7 (UniProt P51665)
T3 sequence (whole entry): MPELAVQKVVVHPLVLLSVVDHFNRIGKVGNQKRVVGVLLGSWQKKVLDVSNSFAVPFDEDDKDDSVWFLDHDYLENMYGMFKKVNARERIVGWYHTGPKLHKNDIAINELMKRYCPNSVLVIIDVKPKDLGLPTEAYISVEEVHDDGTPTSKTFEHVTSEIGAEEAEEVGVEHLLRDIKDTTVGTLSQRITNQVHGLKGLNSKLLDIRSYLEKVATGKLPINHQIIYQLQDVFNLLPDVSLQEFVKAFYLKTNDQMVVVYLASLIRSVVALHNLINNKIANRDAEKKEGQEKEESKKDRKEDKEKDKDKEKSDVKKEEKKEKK
How it was run: as §1

[5] = target: UCHL1 (UniProt P09936)
UCHL1, sequence (P09936 whole entry, looked up): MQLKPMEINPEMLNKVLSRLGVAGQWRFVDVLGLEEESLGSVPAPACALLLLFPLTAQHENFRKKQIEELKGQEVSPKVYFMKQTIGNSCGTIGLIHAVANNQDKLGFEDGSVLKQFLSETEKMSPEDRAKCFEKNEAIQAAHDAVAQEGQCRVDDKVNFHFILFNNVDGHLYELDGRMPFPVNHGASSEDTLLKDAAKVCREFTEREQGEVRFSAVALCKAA
How it was run: as §1

[6] = target: T4, UCHL3 (UniProt P15374)
T4 sequence (whole entry): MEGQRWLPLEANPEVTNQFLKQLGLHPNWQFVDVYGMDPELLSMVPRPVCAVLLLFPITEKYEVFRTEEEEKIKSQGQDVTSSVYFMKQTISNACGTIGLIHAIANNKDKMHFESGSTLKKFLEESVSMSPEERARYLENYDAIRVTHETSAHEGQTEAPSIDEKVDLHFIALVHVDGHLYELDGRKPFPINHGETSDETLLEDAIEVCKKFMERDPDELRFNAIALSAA
How it was run: as §1

[7] = target: T5, UCHL5 (UniProt Q9Y5K5)
T5 sequence (whole entry): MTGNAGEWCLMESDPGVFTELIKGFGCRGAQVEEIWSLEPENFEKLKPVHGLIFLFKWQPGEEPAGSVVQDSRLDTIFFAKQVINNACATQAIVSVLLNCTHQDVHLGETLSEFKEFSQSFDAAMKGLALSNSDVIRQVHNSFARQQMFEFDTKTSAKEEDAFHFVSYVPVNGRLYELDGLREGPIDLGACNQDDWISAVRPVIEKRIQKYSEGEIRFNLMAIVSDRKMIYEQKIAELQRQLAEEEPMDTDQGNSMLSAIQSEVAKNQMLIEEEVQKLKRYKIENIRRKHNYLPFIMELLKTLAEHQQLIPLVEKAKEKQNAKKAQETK
How it was run: as §1

[8] = target: USP10 (UniProt Q14694)
USP10, sequence (Q14694 whole entry): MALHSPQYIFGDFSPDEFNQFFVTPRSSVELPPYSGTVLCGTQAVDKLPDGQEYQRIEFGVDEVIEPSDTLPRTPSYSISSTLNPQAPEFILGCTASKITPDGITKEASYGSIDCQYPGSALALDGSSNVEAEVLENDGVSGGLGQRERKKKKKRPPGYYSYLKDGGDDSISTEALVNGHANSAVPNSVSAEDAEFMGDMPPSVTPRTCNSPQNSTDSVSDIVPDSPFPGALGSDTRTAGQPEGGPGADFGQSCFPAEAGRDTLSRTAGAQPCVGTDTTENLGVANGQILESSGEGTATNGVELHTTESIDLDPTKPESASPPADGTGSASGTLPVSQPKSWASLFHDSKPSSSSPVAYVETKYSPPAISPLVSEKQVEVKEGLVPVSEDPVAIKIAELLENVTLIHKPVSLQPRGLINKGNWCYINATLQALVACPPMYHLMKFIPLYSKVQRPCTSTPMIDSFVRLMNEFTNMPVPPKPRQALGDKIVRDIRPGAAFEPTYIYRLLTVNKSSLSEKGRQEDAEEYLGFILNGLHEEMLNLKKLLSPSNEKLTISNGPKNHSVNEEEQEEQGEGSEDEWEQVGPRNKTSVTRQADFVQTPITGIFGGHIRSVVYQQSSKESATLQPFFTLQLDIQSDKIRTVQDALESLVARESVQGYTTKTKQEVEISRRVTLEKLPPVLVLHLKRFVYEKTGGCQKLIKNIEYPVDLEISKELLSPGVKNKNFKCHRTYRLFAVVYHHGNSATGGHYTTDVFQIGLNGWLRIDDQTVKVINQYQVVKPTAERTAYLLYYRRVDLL
How it was run: as §1

[9] = target: T6, USP15 (UniProt Q9Y4E8)
T6 sequence (whole entry): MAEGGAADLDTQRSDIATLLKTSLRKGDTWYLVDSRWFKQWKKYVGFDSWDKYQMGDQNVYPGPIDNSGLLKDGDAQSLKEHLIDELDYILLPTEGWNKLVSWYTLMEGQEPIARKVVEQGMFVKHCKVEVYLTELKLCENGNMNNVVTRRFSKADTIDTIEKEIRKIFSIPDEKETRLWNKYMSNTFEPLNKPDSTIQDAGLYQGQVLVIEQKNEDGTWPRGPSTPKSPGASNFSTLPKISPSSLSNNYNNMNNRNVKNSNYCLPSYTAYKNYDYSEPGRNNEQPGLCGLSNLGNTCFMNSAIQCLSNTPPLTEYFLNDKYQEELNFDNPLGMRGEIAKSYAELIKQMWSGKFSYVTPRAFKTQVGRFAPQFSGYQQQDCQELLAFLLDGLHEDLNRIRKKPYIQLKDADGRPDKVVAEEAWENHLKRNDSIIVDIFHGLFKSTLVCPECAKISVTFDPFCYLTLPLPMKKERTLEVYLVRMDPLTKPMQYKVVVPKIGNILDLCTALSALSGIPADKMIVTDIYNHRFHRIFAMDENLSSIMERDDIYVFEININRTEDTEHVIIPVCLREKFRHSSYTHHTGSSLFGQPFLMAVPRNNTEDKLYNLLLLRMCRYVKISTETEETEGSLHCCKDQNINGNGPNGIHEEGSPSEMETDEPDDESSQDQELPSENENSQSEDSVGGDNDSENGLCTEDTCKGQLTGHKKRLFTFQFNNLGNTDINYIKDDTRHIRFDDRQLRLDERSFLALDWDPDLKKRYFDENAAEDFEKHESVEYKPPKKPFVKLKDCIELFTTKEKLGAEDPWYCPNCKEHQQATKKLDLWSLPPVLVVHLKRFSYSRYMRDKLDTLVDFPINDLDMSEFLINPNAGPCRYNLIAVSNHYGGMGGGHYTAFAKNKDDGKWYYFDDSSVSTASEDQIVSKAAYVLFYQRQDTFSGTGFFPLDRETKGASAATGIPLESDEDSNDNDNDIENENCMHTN
How it was run: as §1

[10] = target: USP16 (UniProt Q9Y5T5)
USP16, sequence (Q9Y5T5 whole entry, looked up): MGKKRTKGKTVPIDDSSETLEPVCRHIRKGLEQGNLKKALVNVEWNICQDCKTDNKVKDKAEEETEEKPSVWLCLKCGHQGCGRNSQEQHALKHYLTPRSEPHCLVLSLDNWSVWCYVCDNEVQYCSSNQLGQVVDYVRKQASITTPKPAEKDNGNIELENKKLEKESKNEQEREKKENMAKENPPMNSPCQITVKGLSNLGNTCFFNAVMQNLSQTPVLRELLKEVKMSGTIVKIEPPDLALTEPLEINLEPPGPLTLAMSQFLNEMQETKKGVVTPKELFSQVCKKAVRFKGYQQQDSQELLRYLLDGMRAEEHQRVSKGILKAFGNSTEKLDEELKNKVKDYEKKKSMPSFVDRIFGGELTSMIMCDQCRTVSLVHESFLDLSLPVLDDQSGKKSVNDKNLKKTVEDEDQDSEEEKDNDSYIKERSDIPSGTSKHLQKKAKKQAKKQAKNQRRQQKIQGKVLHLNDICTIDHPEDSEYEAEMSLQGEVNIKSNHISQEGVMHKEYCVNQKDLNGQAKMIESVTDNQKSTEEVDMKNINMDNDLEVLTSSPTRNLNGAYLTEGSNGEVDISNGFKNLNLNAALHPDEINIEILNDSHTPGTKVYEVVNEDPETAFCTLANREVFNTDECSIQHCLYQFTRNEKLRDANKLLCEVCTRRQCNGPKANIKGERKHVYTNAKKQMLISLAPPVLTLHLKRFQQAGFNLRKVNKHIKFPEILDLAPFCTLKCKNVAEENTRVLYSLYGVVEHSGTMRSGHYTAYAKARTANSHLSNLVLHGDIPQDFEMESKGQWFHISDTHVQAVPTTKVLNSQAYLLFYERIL
How it was run: as §1

SMILES: O=C(CCl)NC1CCS(=O)(=O)c2ccccc21 (stereo not given)
- log2 ratio of Biotin-Ahx-Ub-VS probe labelling [1]: -0.258
- log2 ratio of Biotin-Ahx-Ub-VS probe labelling [2]: -1.79 (active)
- log2 ratio of Biotin-Ahx-Ub-VS probe labelling [3]: -0.00882
- log2 ratio of Biotin-Ahx-Ub-VS probe labelling [4]: -0.335
- log2 ratio of Biotin-Ahx-Ub-VS probe labelling [5]: -1.81 (active)
- log2 ratio of Biotin-Ahx-Ub-VS probe labelling [6]: 0.125
- log2 ratio of Biotin-Ahx-Ub-VS probe labelling [7]: -0.554
- log2 ratio of Biotin-Ahx-Ub-VS probe labelling [8]: 0.0657
- log2 ratio of Biotin-Ahx-Ub-VS probe labelling [9]: -0.242
- log2 ratio of Biotin-Ahx-Ub-VS probe labelling [10]: -0.0991
